Laboratory results reported in PubChem BioAssay AID488890 (Southern Research Specialized Biocontainment Screening …, 2010).
In all, about 320,000 compounds went through this assay and about 1,300 (0.41%) were called active. About 3% were inconclusive and are not listed. The rule behind the calls is not given here. A selection follows. Potency and affinity values are given separately.

Experiment: growth inhibition of non-replicating M. tuberculosis (AID 488890);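 note: plate controls were DMSO cells for no effect and high antibiotic wells for full effect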
Settings: Mycobacterium tuberculosis non-replicating, at 25 µM, stronger effect = higher value

Compared with Cc1ccc(C2=N/C(=C\N3CCCCC3)C(=O)O2)cc1, Cc1ccc(-c2noc(=O)n2CC(=O)Nc2ccc(S(=O)(=O)NC3CC3)cc2)cc1 is lower in inhibition: 21.3% for the first, 11.5% for the second.

First: CC1=N/C(=C/c2cccnc2)C(=O)O1
Second: Cc1ccc(S(=O)(=O)NCc2cccnc2)cc1C
The inhibition of the first is lower: -16.7% for the first, 3.38% for the second.

Compared with COc1ccccc1C(c1c(N)n(C)c(=O)n(C)c1=O)C(C)[N+](=O)[O-] (configuration not stated), COc1cc(C(C[N+](=O)[O-])c2c(N)n(C)c(=O)n(C)c2=O)ccc1O (configuration not stated) is lower in inhibition: 53% for the first, 23.3% for the second.

First: COc1ccc(CCN(C)Cc2ccncc2)cc1OC
Second: COc1ccc(CCNC(=O)C2CCN(C(=O)c3ccc(Br)cc3)CC2)cc1OC
The inhibition of the first is higher: 1.96% for the first, -3.89% for the second.

First: O=C(Nc1ncccc1O)c1ccc2c(c1)OCCO2
Second: O=C(Nc1cccc2cccnc12)c1ccc2c(c1)OCCO2
The inhibition of the first is lower: -9.11% for the first, 16.4% for the second.

First: COc1ccccc1OC(=O)c1ccc(C)c(S(=O)(=O)N2CCOCC2)c1
Second: COc1ccc(OC(=O)c2ccc(OC)c(S(=O)(=O)N3CCOCC3)c2)cc1
The inhibition of the first is lower: 16.8% for the first, 21.9% for the second.

First: O=[N+]([O-])c1ccc(Oc2cccc3cccnc23)c([N+](=O)[O-])c1
Second: O=C(Nc1cccc2cccnc12)c1cccc([N+](=O)[O-])c1
The inhibition of the first is higher: 72% for the first, 14.7% for the second.

First: Cn1c(SCc2nc3ccccc3[nH]2)nnc1-c1cnccn1
Second: Cc1cccc(CN2CCc3c([nH]c4ccccc34)C2C(C)(C)C)n1 (configuration not stated)
The inhibition of the first is lower: 11% for the first, 14.5% for the second.

Compared with CCOC(=O)Cn1c(=O)oc2ccc(C)cc21, CCOC(=O)c1ccc(NC(=O)CCc2ccc(C)o2)cc1 is higher in inhibition: 16.3% for the first, 79.2% for the second.

Compared with CCn1cc(/C=N/NC(=O)c2ccc3c(c2)OCO3)c(C)n1, Cc1ccc2cc(/C=N/NC(=O)CN3CCOCC3)c(Cl)nc2c1 is higher in inhibition: -8.38% for the first, 6.43% for the second.

Going from CCN(CC)C(=O)c1sc2nc(Cc3ccccc3)[nH]c(=O)c2c1C to Cc1noc(C)c1COC(=O)CCc1nc2ccccc2c(=O)[nH]1, the inhibition falls from 11% to -4.31%.

Going from O=C(Nc1ccc(S(=O)(=O)Nc2ncccn2)cc1)C1=NN(c2ccccc2)C(=O)CC1 to NS(=O)(=O)c1ccc(NC(=O)Cn2nc(C(=O)O)c3ccccc3c2=O)cc1, the inhibition falls from 36.2% to 2.92%.

Going from O=C(N/N=C/c1ccc(N2CCOCC2)cc1)C1CC1 to O=C(NCCN1CCN(c2ccccc2)CC1)C1CCN(S(=O)(=O)c2cccc3nonc23)CC1, the inhibition rises from 3.95% to 18.8%.

Going from COC1CCCN(Cc2c(C(=O)N3CCN(C4CCCCC4)CC3)nc3ccccn23)C1 (configuration not stated) to CCCNc1nc2nc3ccccn3c(=O)c2cc1C(=O)NCCN1CCOCC1, the inhibition falls from 6.53% to -18.1%.

Compared with O=C(C1=C[C@H](c2ccc(C(F)(F)F)cc2)C[C@H](OCc2ccc(CO)cc2)O1)N1CCCCCCC1, O=C(NC1CCCCCC1)c1ccc(CS(=O)(=O)Cc2ccc(F)cc2)o1 is lower in inhibition: 23% for the first, 1.29% for the second.

Going from OC(CNCC1CCCO1)Cn1c2ccccc2c2ccccc21 (configuration not stated) to OC(CNCC1CCCO1)COc1ccc(OCC(O)CNCC2CCCO2)cc1 (configuration not stated), the inhibition falls from 25.3% to 10.8%.

Going from Cc1ccc(O)c(CNc2nccs2)c1 to CCc1nnc(NC(=O)c2c(-c3ccccc3)noc2C)s1, the inhibition rises from -1.47% to 13.3%.

Going from O=C(CCNS(=O)(=O)c1ccc(OC(F)(F)F)cc1)N1CCN(C/C=C/c2ccccc2)CC1 to Cc1ccc(S(=O)(=O)N2CCC(C(=O)OCC(=O)NCCc3ccccc3)CC2)cc1C, the inhibition falls from 47.4% to 27.8%.

Compared with O=C1CNC(=S)N1CCCn1ccnc1, CCCCn1c(O)c(C=NCCCn2ccnc2)c(=O)[nH]c1=O is higher in inhibition: 2.92% for the first, 5.46% for the second.

First: Cc1ccc(CCC(=O)Nc2ccc(C#N)cc2)o1
Second: CC(=O)Nc1ccc(NC(=O)CCc2ccc(C)o2)cc1
The inhibition of the first is higher: 50.3% for the first, 16.7% for the second.

First: Cc1ccc(CCC(=O)Nc2ccc(CC(=O)O)cc2)o1
Second: COc1ccc(NC(=O)Nc2c(O)ccc3ccccc23)cc1
The inhibition of the first is lower: 9.94% for the first, 17.9% for the second.

Going from O=C(N/N=C\c1ccncc1)c1ccccc1O to O=C(N/N=C/c1ccc(OCc2ccccc2)cc1)c1ccco1, the inhibition falls from 19.9% to 6.81%.

Going from COc1ccc(C(=O)Nc2ccc(O)c3ccccc23)cc1 to COc1ccc(C(=O)C[n+]2ccc3c(c2)nc(-c2ccccc2)n3C)cc1, the inhibition falls from 75.7% to 65.3%.

Going from O=C(Nc1c(F)cc(F)cc1Br)c1cc(-c2ccc(O)cc2)on1 to COc1ccc(-c2cc(C(=O)Nc3c(F)cc(F)cc3Br)no2)cc1, the inhibition falls from 79.2% to 79.1%.

Going from O=S1(=O)N=C(N/N=C/c2ccccn2)c2ccccc21 to CN(/N=C/C=C/c1ccccc1)C1=NS(=O)(=O)c2ccccc21, the inhibition falls from 10.2% to -1.47%.

First: COc1ccccc1NC(=O)CC1SC(=N)N(c2ccccc2)C1=O (configuration not stated)
Second: CCCSc1nnc(Cn2c(=O)sc3ccccc32)n1-c1ccccc1
The inhibition of the first is lower: -5.17% for the first, 7.2% for the second.

Compared with Cc1cc(S(=O)(=O)NCCC2=CCCCC2)ccc1Br, CCOC(=O)C1CCN(S(=O)(=O)c2ccc(C)c(C)c2)CC1 is lower in inhibition: 34.3% for the first, -7.38% for the second.

Going from O=C(NC(=S)NCC1CCCO1)c1ccc(Br)o1 (configuration not stated) to CN(CC(=O)Nc1cccc(F)c1)C(=O)c1ccc(OCC2CCCO2)cc1 (configuration not stated), the inhibition rises from -17.8% to -4.27%.

Compared with COc1cc(C2N(c3ccc(Cl)cc3)C(=O)C3CCCN32)cc(OC)c1OC (configuration not stated), O=C(CN1CCN(c2ccc(Cl)cc2)CC1)Nc1cccc(F)c1 is higher in inhibition: -23.2% for the first, 69% for the second.

First: COc1ccc(Cc2nnc(NC(=O)c3c(-c4ccccc4)noc3C)s2)cc1
Second: CCC(CC)c1nnc(NC(=O)c2cc(-c3ccccc3)nc3ccccc23)s1
The inhibition of the first is lower: 4.39% for the first, 18.4% for the second.

Going from CC1(C)CC(=O)C(Sc2ccccc2C(=O)O)=C(O)C1 to CCCCn1c(O)c(/C=C2\C=Nc3ccccc32)c(=O)[nH]c1=O, the inhibition rises from -8.16% to 59%.

Compared with COCc1cc(C)nc2sc(C(=O)N3CCCC3)c(N)c12, COc1ccc(/C=N/NC(=O)NC23CC4CC(CC(C4)C2)C3)c(OC)c1 is higher in inhibition: 3.21% for the first, 27.6% for the second.

Compared with CCC(CC)c1nnc(NC(=O)c2ccco2)s1, O=C(Nc1cccc(-n2cnnn2)c1)c1ccncc1 is lower in inhibition: 14.7% for the first, 0.55% for the second.

First: O=c1[nH]c(=O)n(Cc2ccccc2)c(O)c1/C=C1\C=Nc2ccccc21
Second: O=c1[nH]c(=O)n(Cc2ccccc2Cl)c(O)c1C=Nc1ccc(F)cc1
The inhibition of the first is higher: 66.3% for the first, -1.58% for the second.

Going from Cn1c(O)c(/C=C2/C=CC=N2)c(=O)[nH]c1=O to CCCCn1c(O)c(/C=N/NC(=O)c2ccncc2)c(=O)[nH]c1=O, the inhibition falls from 75.9% to 53.7%.

Compared with Cc1[nH]c2ccc(F)cc2c1CCN(Cc1ccncc1)C(=S)Nc1cccc(F)c1, Nc1nc(NCc2c(F)cccc2Cl)nn1-c1ccccc1 is lower in inhibition: 16.2% for the first, 2.25% for the second.
